Results published in the supplement of paper PMC11482750.
± gives the standard deviation of the averaged measurements.

These targets were tested with CCCCN=C=S [butyl isothiocyanate] (assay: control-subtracted net OSN firing rate; higher = stronger neuronal activation). Conditions: odorant dilution (vol/vol): 1/100.
Experimental: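 Single sensillum recordings from olfactory sensory neurons. The neurons sit in the maxillary palp or antennal sensilla of D. melanogaster (wild type, mutants, or at1 empty-neuron lines expressing Or42a homologs or the A181D S307P mutant) and of four Scaptomyza species. Each odorant was given as a 1 s pulse from 20 µl loaded on filter paper at 1:100 vol/vol, diluted in mineral oil (γ-hexalactone in DMSO). Spikes were counted in a 0.5 s window starting 0.2 s after onset, background was subtracted, the count was doubled, and the mean solvent-control response was subtracted.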

Target	control-subtracted net OSN firing rate [spikes/s]
Or67dGal4; UAS-A181D S301P at1	68.6 ± 33
Or67dGal4, UAS-Sfla A181D S307P/+ at1	29 ± 10
S. hsui pb3a-like	0 ± 6.8
Or67dGal4; UAS-SflaOr42a3 at1	74.8 ± 23
S. flava pb1b-like	-17.7 ± 20
Canton-S (D. melanogaster) pb1b	-2.22 ± 8
S. pallida pb1b-like	-4.33 ± 11
S. hsui pb2b-like	3.67 ± 6.9
S. montana pb1a-like	92.3 ± 11
Or67dGal4, UAS-Sfla Or42a2 at1	2.86 ± 5
Or67dGal4, UAS-Dmel Or42a at1	10.3 ± 7.7
S. flava pb3b-like	1.67 ± 15
S. montana pb3b-like	0.333 ± 6.1
S. pallida pb3a-like	-3 ± 7.5
S. pallida pb3b-like	-1.67 ± 20
S. flava pb3a-like	5.67 ± 8.2
S. flava pb2a-like	-3 ± 8.9
S. hsui pb1a-like	7.67 ± 5.8
S. hsui pb3b-like	1 ± 2.8
S. pallida pb2b-like	2.67 ± 9.3

Target	control-subtracted net OSN firing rate [spikes/s]
Canton-S (D. melanogaster) pb3b	2 ± 11
S. montana pb2b-like	-0.333 ± 6
S. pallida pb1a-like	11.7 ± 10
Or67dGal4, UAS-Sfla Or42a4 at1	96.7 ± 25
Canton-S (D. melanogaster) pb2b	-1.71 ± 8.6
S. hsui pb1b-like	-1 ± 5.2
Canton-S (D. melanogaster) pb2a	3.43 ± 2.8
S. hsui pb2a-like	-1 ± 6
Or67dGal4, UAS-Sfla Or42a4/+ at1	22.6 ± 4.1
Or67dGal4, UAS-Sfla Or42a3/+ at1	27.7 ± 5
Canton-S (D. melanogaster) pb3a	2.5 ± 6.6
S. montana pb2a-like	2 ± 4.6
S. montana pb1b-like	-15 ± 6.8
S. pallida pb2a-like	5 ± 7.6
S. flava pb2b-like	-1.33 ± 10
S. flava pb1a-like	90.7 ± 22
Or67dGal4, UAS-Sfla Or42a3 at1	46 ± 28
Or67dGal4; UAS-SflaOr42a4 at1	120 ± 36
S. montana pb3a-like	0.667 ± 10
Canton-S (D. melanogaster) pb1a	8 ± 8.9
